Measured values published in PubChem BioAssay (EPA / NIEHS).
Activity calls are given as the source filed them. How the source made its calls: active means hit-call score of the fitted dose curve at least 0.9, where 1 is the maximum; inactive means score below 0.9.

Legend:
[1] = ATG_CRE_CIS: Attagene CIS-FACTORIAL HepG2 Assay for human cAMP Responsive Element (CRE) binding protein 3 (AID 2282926); conditions: HepG2 CRE cis-reporter, Attagene multiplexed mRNA; actives raise or lower the signal
In short: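 Assay format: transient reporter transfection of HepG2, 24 h treatment, total RNA isolation with DNase I step. Reporter abundance read by fluorescence after PCR and capillary separation; DMSO-normalised gain or loss fitting.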

[2] = biological target: CCAAT/enhancer-binding protein beta (Homo sapiens) (UniProt P17676); experiment: ATG_C_EBP_CIS: Attagene CIS-FACTORIAL HepG2 Assay for human CCAAT/Enhancer Binding Protein (C/EBP) beta (AID 2282927); conditions: HepG2 Attagene cis-factorial transcription factor reporter; actives raise or lower the signal
Sequence of CCAAT/enhancer-binding protein beta (Homo sapiens) (P17676 whole entry, looked up): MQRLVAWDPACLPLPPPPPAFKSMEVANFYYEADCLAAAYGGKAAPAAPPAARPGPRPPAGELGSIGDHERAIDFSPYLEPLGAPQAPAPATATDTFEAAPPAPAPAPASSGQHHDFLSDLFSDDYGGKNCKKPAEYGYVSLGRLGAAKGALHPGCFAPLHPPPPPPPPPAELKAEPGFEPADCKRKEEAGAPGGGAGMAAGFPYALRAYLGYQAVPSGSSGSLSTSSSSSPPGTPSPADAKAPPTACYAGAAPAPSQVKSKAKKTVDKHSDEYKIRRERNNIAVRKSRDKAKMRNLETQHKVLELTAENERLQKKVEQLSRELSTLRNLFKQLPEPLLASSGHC
In short: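 RT-PCR/capillary electrophoresis fluorescence of reporter mRNA, 24 h post-dose, in HepG2 cells carrying transfected cis-promoter reporter units. Bidirectional curve fitting against DMSO baseline captures gain or loss of signal.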

[3] = ATG_DR4_LXR_CIS: Attagene CIS-FACTORIAL HepG2 Assay for human Liver X Receptor (LXR), DR4 submotif (AID 2282929); conditions: HepG2 Attagene DR4 cis-reporter, mRNA transcription; actives raise or lower the signal
In short: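 Transiently transfected HepG2 liver cells; cis-regulated reporters; 24 h dosing. RT-PCR plus CE read-out of reporter mRNA. DMSO baseline, bidirectional curve fitting.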

[4] = ATG_AP_1_CIS: Attagene CIS-FACTORIAL HepG2 Assay for human Activator Protein 1 (AP-1) (AID 2282931); conditions: HepG2 Attagene cis-factorial AP-1 reporter mRNA; actives raise or lower the signal
In short: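 We transfected HepG2 cells transiently with a set of cis-regulated reporter transcription units, dosed them for 24 h, and quantified reporter mRNA via RT-PCR and capillary electrophoresis, scoring gain or loss of signal relative to DMSO.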

[5] = ATG_AP_2_CIS: Attagene CIS-FACTORIAL HepG2 Assay for human Activator Protein 2 (AP-2) (AID 2282932); conditions: HepG2 AP-2 cis-reporter, Attagene transcription factor profiling; actives raise or lower the signal
In short: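 Cells (HepG2) transfected with promoter-driven reporter constructs, treated 24 h. Total RNA reverse-transcribed, reporter cDNA PCR-amplified, FAM-labelled by primer extension, digested, resolved by capillary electrophoresis. Activity fitted both directions versus DMSO.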

[6] = ATG_BRE_CIS: Attagene CIS-FACTORIAL HepG2 Assay for human Bone Morphogenetic Protein (BMP) Response Element (BRE) (AID 2282933); conditions: HepG2 BMP response element reporter, Attagene transcription factor profiling; actives raise or lower the signal
In short: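 Transient MRTU transfection of human HepG2 liver cells; 24 h compound treatment; total RNA isolated, reverse-transcribed, PCR-amplified, 6-FAM labelled, HpaI-cut, capillary electrophoresis. DMSO = negative control/baseline, bidirectional fit.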

[7] = biological target: Retinoic acid receptor alpha (Homo sapiens) (UniProt P10276); experiment: ATG_DR5_RAR_CIS: Attagene CIS-FACTORIAL HepG2 Assay for human Retinoic Acid Receptor Alpha (RARE), DR5 submotif (AID 2282934); conditions: HepG2 Attagene cis-factorial RARE DR5 reporter, mRNA; actives raise or lower the signal;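 on AC50: reporter responds to endogenous RAR alpha beta and gamma in HepG2 not RARA alone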
Sequence of Retinoic acid receptor alpha (Homo sapiens) (P10276 whole entry, looked up): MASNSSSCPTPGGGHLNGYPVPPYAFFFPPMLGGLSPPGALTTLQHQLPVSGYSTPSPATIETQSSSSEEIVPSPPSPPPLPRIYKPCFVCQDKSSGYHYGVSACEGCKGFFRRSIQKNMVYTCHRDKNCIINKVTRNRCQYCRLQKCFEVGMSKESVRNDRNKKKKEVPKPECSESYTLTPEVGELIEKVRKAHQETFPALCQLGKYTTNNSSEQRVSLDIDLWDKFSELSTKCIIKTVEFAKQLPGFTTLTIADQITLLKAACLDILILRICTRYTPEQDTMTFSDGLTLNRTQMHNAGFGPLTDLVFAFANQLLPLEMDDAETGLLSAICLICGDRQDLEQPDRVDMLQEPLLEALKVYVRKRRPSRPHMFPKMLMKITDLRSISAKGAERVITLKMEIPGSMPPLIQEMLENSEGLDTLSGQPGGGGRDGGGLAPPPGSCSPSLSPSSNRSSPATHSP
In short: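 HepG2 cells transiently transfected with multiplexed reporter units under cis (DR5 RARE) promoters, so endogenous transcription factor activity is measured. After 24 h compound exposure, reporter mRNA is quantified by RT-PCR with fluorescent labelling and capillary electrophoresis; bidirectional fitting versus DMSO.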

[8] = biological target: Transcription factor E2F1 (Homo sapiens) (UniProt Q01094); experiment: ATG_E2F_CIS: Attagene CIS-FACTORIAL HepG2 Assay for human E2F Transcription Factor 1 (AID 2282935); conditions: HepG2 Attagene cis-reporter, E2F reporter RNA transcripts; actives raise or lower the signal
Sequence of Transcription factor E2F1 (Homo sapiens) (Q01094 whole entry, looked up): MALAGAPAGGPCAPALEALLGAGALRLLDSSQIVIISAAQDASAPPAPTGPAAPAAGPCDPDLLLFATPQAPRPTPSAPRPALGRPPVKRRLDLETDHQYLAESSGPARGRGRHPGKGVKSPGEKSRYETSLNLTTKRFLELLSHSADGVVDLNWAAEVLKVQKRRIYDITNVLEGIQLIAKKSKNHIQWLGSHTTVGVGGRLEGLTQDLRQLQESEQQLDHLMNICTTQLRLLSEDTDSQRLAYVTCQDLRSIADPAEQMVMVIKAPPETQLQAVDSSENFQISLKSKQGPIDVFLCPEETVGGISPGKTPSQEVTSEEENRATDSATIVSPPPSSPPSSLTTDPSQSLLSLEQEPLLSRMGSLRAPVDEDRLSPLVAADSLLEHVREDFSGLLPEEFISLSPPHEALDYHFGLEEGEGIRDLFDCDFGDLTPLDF
In short: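 First, HepG2 cells were transfected with reporter transcription units. Next, they were dosed for 24 h. Then RNA was isolated, converted to cDNA, PCR-amplified, FAM-labeled, HpaI-digested and analyzed by capillary electrophoresis.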

[9] = ATG_E_Box_CIS: Attagene CIS-FACTORIAL HepG2 Assay for human Enhancer Box (E-box) (AID 2282936); conditions: HepG2 E-box cis-reporter transcription, actives raise or lower the signal
In short: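 Endogenous transcription factor activity was sensed in human HepG2 liver cells through transfected cis-promoter reporter units. After 24 h of dosing, total RNA was reverse-transcribed and reporter cDNA resolved by capillary electrophoresis.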

[10] = ATG_M_61_CIS: Attagene CIS-FACTORIAL HepG2 Assay for M61 Transcription Factor (Internal Marker) (AID 2282937); conditions: HepG2 Attagene CIS-FACTORIAL M61 internal marker reporter; actives raise or lower the signal
In short: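 Multiplexed reporter mRNA assay, HepG2 human hepatoma cells, 24 h treatment. Signal: FAM-labelled, HpaI-digested RT-PCR fragments by CE. Fit: bidirectional, baseline DMSO.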

[11] = ATG_EGR_CIS: Attagene CIS-FACTORIAL HepG2 Assay for human Early Growth Response 1 (EGR1) (AID 2282938); conditions: HepG2 Attagene CIS-FACTORIAL EGR reporter mRNA; actives raise or lower the signal
In short: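 Multiplexed cis-reporter system in human hepatoma HepG2 cells, transiently transfected. Cells are dosed for 24 h; reporter transcripts are amplified, fluorescently tagged and sized by capillary electrophoresis, with DMSO as negative control.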

[12] = ATG_M_19_CIS: Attagene CIS-FACTORIAL HepG2 Assay for M19 Transcription Factor (Internal Marker) (AID 2282939); conditions: HepG2 Attagene CIS-FACTORIAL M19 internal marker reporter; actives raise or lower the signal
In short: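 Transfect HepG2 with MRTU reporter library → dose chemical, 24 h → isolate total RNA, reverse-transcribe with oligo(dT) → PCR, 6-FAM label, HpaI cut (2 h, 37 C) → capillary electrophoresis. Bidirectional fit vs DMSO.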

[13] = ATG_ERE_CIS: Attagene CIS-FACTORIAL HepG2 Assay for Estrogen Response Element (ERE) (AID 2282940); conditions: HepG2 ERE cis-reporter, Attagene RNA transcript; actives raise or lower the signal
In short: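 Transient MRTU transfection of human HepG2; cis-element promoters; 24 h dosing; total RNA → RT (oligo dT) → PCR → 6-FAM primer extension → HpaI digest → CE fluorescence. Bidirectional fit, DMSO baseline.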

[14] = ATG_Ets_CIS: Attagene CIS-FACTORIAL HepG2 Assay for human Erythroblast Transformation Specific (ETS) (AID 2282941); conditions: HepG2 ETS cis-reporter transcription, actives raise or lower the signal
In short: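 Cis-regulated reporter mRNA induction in HepG2 (transient transfection), 24 h exposure, RT-PCR plus capillary electrophoresis detection; DMSO serves as negative control and baseline.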

[15] = biological target: Hepatocyte nuclear factor 3-beta (Homo sapiens) (UniProt Q9Y261); experiment: ATG_FoxA2_CIS: Attagene CIS-FACTORIAL HepG2 Assay for human Forkhead box A2 (FOXA2) (AID 2282942); conditions: HepG2 cis-reporter transcription factor activity, 24 h; actives raise or lower the signal
Sequence of Hepatocyte nuclear factor 3-beta (Homo sapiens) (Q9Y261 whole entry, looked up): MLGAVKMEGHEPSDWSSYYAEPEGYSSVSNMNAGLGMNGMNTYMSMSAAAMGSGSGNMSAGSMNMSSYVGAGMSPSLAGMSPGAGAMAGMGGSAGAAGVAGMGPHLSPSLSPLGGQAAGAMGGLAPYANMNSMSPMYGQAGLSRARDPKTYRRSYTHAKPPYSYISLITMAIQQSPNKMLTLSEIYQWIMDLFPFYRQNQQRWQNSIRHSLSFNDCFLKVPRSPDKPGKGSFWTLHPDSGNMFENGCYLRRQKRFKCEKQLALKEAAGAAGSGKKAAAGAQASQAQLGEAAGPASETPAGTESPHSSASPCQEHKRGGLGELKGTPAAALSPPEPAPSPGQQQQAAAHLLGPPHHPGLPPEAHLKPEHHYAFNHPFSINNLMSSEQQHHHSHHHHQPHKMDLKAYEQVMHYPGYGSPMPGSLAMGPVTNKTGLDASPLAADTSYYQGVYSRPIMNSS
In short: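 Multiplexed cis-element reporter assay in transiently transfected HepG2. Twenty-four hours post-dosing, RNA was reverse-transcribed, amplified, FAM-labelled, HpaI-digested and separated by CE. Activity gain or loss relative to DMSO.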

[16] = ATG_FoxO_CIS: Attagene CIS-FACTORIAL HepG2 Assay for human Forkhead box O (FoxO) (AID 2282943); conditions: HepG2 Attagene cis-reporter, FoxO element, mRNA; actives raise or lower the signal
In short: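 HepG2 cells transiently transfected with cis-promoter-driven multiple reporter transcription units; 24 h after chemical dosing, reporter mRNA quantified by RT-PCR, fluorescent primer extension, HpaI digestion and capillary electrophoresis. Bidirectional fitting versus DMSO baseline.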

[17] = ATG_GATA_CIS: Attagene CIS-FACTORIAL HepG2 Assay for human GATA Binding Protein (AID 2282944); conditions: HepG2 GATA cis-element reporter, Attagene multiplex mRNA; actives raise or lower the signal
In short: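 Transient MRTU transfection, HepG2, 24 h compound exposure. Total RNA → oligo(dT) RT → PCR → 6-FAM primer extension → HpaI cut → CE. Bidirectional fit vs DMSO.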

[18] = ATG_GLI_CIS: Attagene CIS-FACTORIAL HepG2 Assay for human Zinc Finger Protein GLI1 (AID 2282945); conditions: HepG2, Attagene cis-factorial reporter mRNA, GLI element; actives raise or lower the signal
In short: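 HepG2 cells transiently transfected with cis-promoter multiplexed reporter units report endogenous transcription factor activity. After 24 h chemical exposure, reporter mRNA was quantified by RT-PCR, 6-FAM labelling, HpaI digestion and capillary electrophoresis, with bidirectional fitting against DMSO.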

[19] = ATG_CMV_CIS: Attagene CIS-FACTORIAL HepG2 Assay for human CMV (Internal Marker) (AID 2282928); conditions: HepG2 CMV promoter reporter, transcription factor profiling; actives raise or lower the signal;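 further: endpoint acts as a background internal control marker rather than a target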
In short: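 24 h chemical treatment, HepG2 with transient multi-reporter transfection; RNA → oligo(dT) RT → PCR → 6-FAM extension → HpaI digest → CE fluorescence. Bidirectional fit, DMSO negative control.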

[20] = biological target: Aryl hydrocarbon receptor (Homo sapiens) (UniProt P35869); experiment: ATG_Ahr_CIS: Attagene CIS-FACTORIAL HepG2 Assay for human Aryl Hydrocarbon Receptor (Ahr) (AID 2282930); conditions: HepG2 AhR cis-factorial reporter transcription; actives raise or lower the signal
Sequence of Aryl hydrocarbon receptor (Homo sapiens) (P35869 whole entry, looked up): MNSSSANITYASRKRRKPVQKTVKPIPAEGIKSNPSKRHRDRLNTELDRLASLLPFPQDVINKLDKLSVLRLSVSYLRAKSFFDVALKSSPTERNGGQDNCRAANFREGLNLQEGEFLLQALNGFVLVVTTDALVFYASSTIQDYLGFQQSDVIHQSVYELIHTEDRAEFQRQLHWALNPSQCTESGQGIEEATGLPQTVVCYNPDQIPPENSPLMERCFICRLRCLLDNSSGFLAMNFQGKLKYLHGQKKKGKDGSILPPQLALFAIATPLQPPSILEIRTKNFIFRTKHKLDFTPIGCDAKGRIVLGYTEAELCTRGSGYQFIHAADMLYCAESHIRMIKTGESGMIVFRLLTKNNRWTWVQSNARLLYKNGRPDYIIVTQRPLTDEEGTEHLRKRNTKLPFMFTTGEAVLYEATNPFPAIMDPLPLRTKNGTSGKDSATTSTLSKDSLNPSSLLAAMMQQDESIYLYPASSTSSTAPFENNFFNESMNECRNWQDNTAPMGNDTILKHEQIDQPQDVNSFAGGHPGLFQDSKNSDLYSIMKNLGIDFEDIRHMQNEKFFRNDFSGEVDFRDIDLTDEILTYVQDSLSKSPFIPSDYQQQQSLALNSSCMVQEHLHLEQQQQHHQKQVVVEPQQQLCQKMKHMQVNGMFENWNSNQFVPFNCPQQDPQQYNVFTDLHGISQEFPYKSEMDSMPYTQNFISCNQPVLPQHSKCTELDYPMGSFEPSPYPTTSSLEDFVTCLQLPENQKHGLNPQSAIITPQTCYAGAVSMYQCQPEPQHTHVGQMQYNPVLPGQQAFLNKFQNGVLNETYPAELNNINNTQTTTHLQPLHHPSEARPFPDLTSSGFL
In short: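 HepG2 cells transiently transfected with cis-element-driven multiplexed reporter transcription units; endogenous transcription factor activity measured as reporter mRNA 24 h after dosing. RT-PCR, 6-FAM labelling, HpaI digestion, capillary electrophoresis; bidirectional fitting versus DMSO baseline.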

Measured: AC50

NC(CO)(CO)CO
not listed: [19] | [20]
inactive: all other assays above

CC(C)(c1cc(Br)c(OCCO)c(Br)c1)c1cc(Br)c(OCCO)c(Br)c1
active: [1] 38.7 µM | [19] 36.7 µM | [3] 15.6 µM | [4] 36.6 µM | [5] 10.5 µM | [7] 0.22 µM | [8] 36 µM | [11] 10.5 µM | [12] 44.5 µM | [14] 43.7 µM | [15] 44.2 µM
inactive: [20] | [6] | [9] | [10] | [13] | [16] | [17] | [18]

OC1CCCC1
not listed: [2] | [20]
inactive: all other assays above

COCC(C)N (stereo not drawn)
not listed: [2] | [17]
inactive: all other assays above
